Experimental data published in PubChem BioAssay (EPA / NIEHS).
“And” between values parts separate entries of the source, which are not always exact repeats. Identical values can stand only once. Some structures have more than one record in an assay (separate samples or runs), and their calls can disagree. The source made the active and inactive calls. Rule for the calls: active = hit-call score of the fitted dose curve at least 0.9, where 1 is the maximum; inactive = score below 0.9.

Experiments:
[1] = APR_HepG2_CellCycleArrest_1hr: Apredica 1-hour HepG2 Assay for Cell Cycle Arrest (AID 2282666); settings: high-content imaging, actives raise or lower the signal
Method in brief: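 HepG2 cells exposed for 1 h to 0.39–200 uM compound (0.5% DMSO). Fixed, Hoechst-stained nuclei imaged by ArrayScan; DNA content quantified by Cell Cycle analysis; bidirectional fit against DMSO.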

[2] = APR_HepG2_CellLoss_1hr: Apredica 1-hour HepG2 Assay for Cell Loss (AID 2282668); settings: high-content imaging;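 note: curves fitted both ways against DMSO so gain or loss of cells counts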
Method in brief: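 HepG2 cells were treated for 1 h with compound at 0.39–200 uM, in duplicate, in 0.5% DMSO. After formaldehyde fixation, Hoechst 33342-stained nuclei were imaged on an ArrayScan to count cells. Data were fitted bidirectionally versus DMSO.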

[3] = APR_HepG2_MicrotubuleCSK_1hr: Apredica 1-hour HepG2 Assay for Microtubule CSK Stabilty (AID 2282669); settings: HepG2 microtubule cytoskeleton imaging, actives raise or lower the signal
Method in brief: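 HepG2 cells exposed 1 h to 0.39–200 uM compound (0.5% DMSO, duplicates), then formaldehyde-fixed, permeabilized and immunostained for alpha-tubulin with Hoechst nuclei. Imaged by ArrayScan high-content analysis; bidirectional fit versus DMSO.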

[4] = APR_HepG2_p53Act_1hr: Apredica 1-hour HepG2 Assay for p53 Activation (AID 2282671); settings: high-content imaging, actives raise or lower the signal
Method in brief: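 HepG2 cells treated 1 h with compound at 0.39–200 uM (10 concentrations, duplicate) in 0.5% DMSO. Formaldehyde-fixed, permeabilised cells immunostained for p53 with Hoechst 33342; high-content imaging, bidirectional fit versus DMSO.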

[5] = APR_HepG2_MitoticArrest_1hr: Apredica 1-hour HepG2 Assay for Mitotic Arrest (AID 2282672); settings: high-content imaging, actives raise or lower the signal
Method in brief: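 HepG2 cells exposed 1 hr to compounds at 0.39–200 uM (0.5% v/v DMSO final), then fixed in 3.7% formaldehyde and immunostained for phospho-histone H3 with Hoechst 33342. Mitotic arrest scored by automated fluorescence imaging, fitted bidirectionally versus DMSO.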

[6] = APR_HepG2_P-H2AX_1hr: Apredica 1-hour HepG2 Assay for H2AX Phosphorylation (AID 2282673); settings: high-content imaging, actives raise or lower the signal
Method in brief: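 HepG2 dosed 1 hr at 0.39-200 uM (0.5% DMSO final), duplicate. Fixed in 3.7% formaldehyde, Triton permeabilized, immunostained for phospho-histone H2A.x (1:200) with Hoechst 33342; ArrayScan 20x imaging, bidirectional fit vs DMSO.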

[7] = APR_HepG2_MitoMass_1hr: Apredica 1-hour HepG2 Assay for Mitochondrial Mass (AID 2282674); settings: high-content imaging, actives raise or lower the signal
Method in brief: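 HepG2 cells dosed 1 hr with 0.39-200 uM compound (0.5% DMSO), duplicate wells. Mitochondria stained with 250 nM MitoTracker Red CMXRos for 30 min before formaldehyde fixation, imaged at 20x by ArrayScan; bidirectional fit versus DMSO.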

[8] = APR_HepG2_MitoMembPot_1hr: Apredica 1-hour HepG2 Assay for Mitochondrial Membrane Potential (AID 2282675); settings: imaging, actives raise or lower the signal
Method in brief: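 HepG2 cells dosed 1 hour with 0.39–200 uM compound in duplicate, 0.5% DMSO final. MitoTracker Red CMXRos (250 nM, 30 min) loaded before formaldehyde fixation; fluorescence quantified by high-content imaging, bidirectional fitting versus DMSO.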

[9] = APR_HepG2_CellCycleArrest_24hr: Apredica 24-hour HepG2 Assay for Cell Cycle Arrest (AID 2282905); settings: imaging, actives raise or lower the signal;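 note: cell cycle arrest scored as ratio of 2N to 4N nuclear DNA content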
Method in brief: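 HepG2 cells were exposed to compounds at 0.39–200 uM (ten concentrations, duplicate) in 0.5% v/v DMSO for 24 hr. After formaldehyde fixation and Triton permeabilization, Hoechst 33342-stained nuclei were imaged at 20x; DNA content was quantified, with bidirectional fitting against DMSO.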

[10] = APR_HepG2_StressKinase_1hr: Apredica 1-hour HepG2 Assay for Stress Kinase (AID 2282906); settings: HepG2 stress kinase (phospho-c-Jun) imaging, actives raise or lower the signal
Method in brief: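 HepG2 cells dosed 0.39-200 uM (0.5% DMSO) for 1 h, then formaldehyde-fixed. Stress kinase read by phospho-c-Jun immunofluorescence using high-content imaging; bidirectional fit vs DMSO.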

[11] = APR_HepG2_NuclearSize_24hr: Apredica 24-hour HepG2 Assay for Nuclear Size (AID 2282907); settings: high-content imaging, actives raise or lower the signal
Method in brief: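 HepG2 human liver cells were exposed for 24 hr to compounds at 0.39–200 uM (ten concentrations, duplicate) in 0.5% v/v DMSO. They were then formaldehyde-fixed, Triton-permeabilized and Hoechst 33342-stained, and nuclear diameter was imaged at 20x. Bidirectional fits were made against DMSO.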

[12] = APR_HepG2_CellLoss_24hr: Apredica 24-hour HepG2 Assay for Cell Loss (AID 2282908); settings: high-content imaging;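 for AC50: fit in both directions so a hit may be cell loss or gain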
Method in brief: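 Compounds were tested at 0.39–200 uM in duplicate with 0.5% v/v DMSO final. Cells were then fixed in 3.7% formaldehyde, Hoechst 33342 nuclei were imaged at 20x by HCS, and cell number was fitted bidirectionally against DMSO.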

[13] = APR_HepG2_MicrotubuleCSK_24hr: Apredica 24-hour HepG2 Assay for Microtubule CSK Stabilty (AID 2282909); settings: HepG2 microtubule cytoskeleton imaging, actives raise or lower the signal
Method in brief: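 HepG2 cells exposed 24 h to compounds at 0.39–200 uM (duplicate, 0.5% v/v DMSO final), then fixed, permeabilized and immunostained for alpha-tubulin with Hoechst 33342. Cytoskeleton imaged at 20x; bidirectional fit versus DMSO baseline.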

[14] = APR_HepG2_MitoticArrest_24hr: Apredica 24-hour HepG2 Assay for Mitotic Arrest (AID 2282910); settings: high-content imaging, actives raise or lower the signal
Method in brief: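 HepG2 cells, 24 h exposure at 0.39-200 uM (10 concentrations, duplicate, 0.5% DMSO). Fixed, stained for phospho-histone H3 with Hoechst; imaged by high-content microscopy, bidirectional fit versus DMSO.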

[15] = APR_HepG2_MitoMembPot_24hr: Apredica 24-hour HepG2 Assay for Mitochondrial Membrane Potential (AID 2282911); settings: imaging, actives raise or lower the signal
Method in brief: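 Mitochondrial membrane potential imaged via MitoTracker Red CMXRos (250 nM, 30 min pre-fixation) in fixed HepG2 cells with Hoechst nuclear identification. Ten concentrations 0.39–200 uM, 24 h treatment, 0.5% DMSO; CCCP as positive control.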

[16] = APR_HepG2_MitoMass_24hr: Apredica 24-hour HepG2 Assay for Mitochondrial Mass (AID 2282912); settings: high-content imaging, actives raise or lower the signal
Method in brief: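 Human HepG2 liver cells were exposed for 24 hr to compounds at 0.39–200 uM (duplicates, 0.5% v/v DMSO final). They were stained live with 250 nM MitoTracker Red CMXRos for 30 min, fixed in 3.7% formaldehyde, and imaged by HCS fluorescence; signals were fitted bidirectionally against DMSO.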

[17] = APR_HepG2_p53Act_24hr: Apredica 24-hour HepG2 Assay for p53 Activation (AID 2282913); settings: high-content imaging, actives raise or lower the signal;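 note: p53 protein immunofluorescence averaged per cell in HepG2 with Hoechst nuclei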
Method in brief: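 Fluorescence imaging of formaldehyde-fixed HepG2 cells labelled for p53 and with Hoechst, 24 h after dosing (0.39–200 uM, duplicate wells, 0.5% v/v DMSO). Signal fitted in both directions relative to DMSO.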

[18] = APR_HepG2_CellCycleArrest_72hr: Apredica 72-hour HepG2 Assay for Cell Cycle Arrest (AID 2282914); settings: high-content imaging, actives raise or lower the signal
Method in brief: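 Read-out: nuclear DNA content from Hoechst 33342 high-content imaging (20x, six fields/well) after 3.7% formaldehyde fixation, fitted bidirectionally against DMSO. Treatment was 72 h in HepG2, ten concentrations 0.39–200 uM, duplicate, 0.5% DMSO.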

[19] = APR_HepG2_CellLoss_72hr: Apredica 72-hour HepG2 Assay for Cell Loss (AID 2282915); settings: high-content imaging
Method in brief: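 HepG2 cells exposed 72 h to compound at 0.39–200 uM (10 concentrations, duplicate) in 0.5% DMSO. Fixed with 3.7% formaldehyde and Hoechst 33342-stained. Imaged at 20x; nuclear count gives cell number, fitted bidirectionally versus DMSO.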

[20] = APR_HepG2_NuclearSize_1hr: Apredica 1-hour HepG2 Assay for Nuclear Size (AID 2282670); settings: high-content imaging, actives raise or lower the signal
Method in brief: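 HepG2 cells dosed 1 hr with 0.39–200 uM compound (0.5% DMSO), formaldehyde-fixed, Hoechst 33342-stained and imaged at 20x; nuclear diameter from nuclear stain, fitted bidirectionally against DMSO.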

Measured: AC50

CCOCN(C(=O)CCl)c1c(C)cccc1CC
active: [9] 30.6 µM | [11] 33.4 µM | [12] 30.5 µM | [13] 99.6 µM | [14] 17.9 µM | [15] 50.7 µM | [16] 65.1 µM | [17] 31.9 µM | [18] 29.4 µM | [19] 9.99 µM
inactive: [1] | [2] | [3] | [4] | [5] | [6] | [7] | [8] | [10]

CC(C)N(C(=O)COc1nnc(C(F)(F)F)s1)c1ccc(F)cc1
active: [12] 115 µM | [13] 99.5 µM | [19] 37.6 µM
not listed: [7] | [20]
inactive: all other assays above

CCN(CC)C(=O)SCc1ccc(Cl)cc1
active: [15] 22.8 µM
not listed: [2] | [7]
inactive: all other assays above

CNC(=O)CSP(=S)(OC)OC
not listed: [1] | [4] | [7] | [17] | [20]
inactive: all other assays above

CNC(=O)Oc1ccccc1OC(C)C
inactive: all assays above

Oc1ccc(Cl)cc1Cc1ccccc1
inactive: [3] | [4] | [5] | [7] | [8] | [9] | [11] | [12] | [13] | [14] | [15] | [16] | [17] | [18] | [19]
active: [20] 112 µM | [6] 110 µM | [9] 102 µM [middle of 4 runs] | [10] 77.4 µM | [12] 77.3 µM [middle of 6 runs] | [13] 34.7 µM and 79.9 µM and 97.3 µM | [14] 43.1 µM and 76.7 µM and 54 µM | [16] 47.2 µM and 157 µM and 159 µM | [17] 80.5 µM and 50.5 µM | [18] 86.3 µM [middle of 4 runs] | [19] 70 µM [middle of 6 runs]
